Test results from PubChem BioAssay (NCATS).
Records with an inconclusive call do not appear. Entries that show only a call come without a potency. Active and inactive are the calls of the source. Calls come from the whole dose curve; as a rule, active = well fitted inhibition curve with a large enough effect; inconclusive = small, poorly fitted or top-dose-only effect; inactive = flat fitted curve, though single readings scatter. Peptide text beside a SMILES is read from it. * marks the point of attachment. Cbz = O=C(OCc1ccccc1)*; CH2F = FC*

System: CRL-7250
Assay: qHTS assay to identify novel small-molecules to repurpose for Merkel cell carcinoma treatment (AID 1296009); note: nearly all actives have a fitted effect of over 60% in size
Conditions: MCC and control cell lines, CellTiter-Glo viability, 72 h; series mostly up to 92 µM
How it was run: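 Cell viability measured by CellTiter-Glo following 72 hr compound treatment at 37 degree celsius, with NPC and MIPE libraries tested in 8- and 11-point concentration series.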

Compound	Potency	outcome
COC1=Cc2c(nc3n(c2=O)C(C)C(=O)NC3(O)C(C)C)OC=C1 (stereo not given)	inactive	
CC1OC(OC2C(CO)OC(OCC3OC(OC(=O)C45CCC(C)(C)CC4C4=CCC6C7(C)CCC(OC8OC(C(=O)O)C(O)C(OC9OC(CO)C(O)C(O)C9O)C8O)C(C)(C)C7CCC6(C)C4(C)CC5)C(O)C(O)C3O)C(O)C2O)C(O)C(O)C1O (stereo not given)		inactive [at 9.27 µM]
C=C(C)[C@@H]1CC[C@]2(C)CC[C@]3(C)C(CCC4[C@@]5(C)CC[C@H](O)C(C)(C)C5CC[C@]43C)C12 (stereo not given in full)	inactive	
COC(=O)CC[C@H](NC(=O)[C@H](CC(C)C)NC(=O)OCc1ccccc1)C(=O)N[C@@H](Cc1cnc[nH]1)C(=O)N[C@@H](CC(=O)OC)C(=O)CF (Cbz-LE(OMe)HD(OMe)-CH2F)		inactive [at 9.27 µM]
CC1(C)CC[C@]2(C(=O)O)CC[C@]3(C)C(=CCC4[C@@]5(C)C[C@H](O)[C@H](O[C@@H]6OC[C@H](O)[C@H](O)[C@H]6O)[C@@](C)(CO)C5CC[C@]43C)[C@@H]2C1 (stereo not given in full)	inactive	
CC1=C2C[C@@]3(C)[C@@H](CCC[C@@H]3C)C[C@@]2(O)OC1=O	inactive	
O=C(Nc1ccccc1-c1cn2c(CN3CCNCC3)csc2n1)c1ccc2ccccc2n1	inactive	
NC(=O)NCCCC(NC(=O)Cc1ccccc1)C(=O)O (stereo not given)	inactive	
CCC(C)/C=C(C)/C=C/C1=CC2=C(Cl)C(=O)C(C)(OC(C)=O)C(=O)C2=CN1C1CCCCN(C(CCC(N)=O)C(=O)O)C1=O (stereo not given)	inactive	
O=C(NC1CCN(CC(F)(F)F)CC1)c1ccc(-c2cccc(F)c2)nc1	inactive	
C=C1C[C@]23C[C@H]1CC[C@H]2[C@]1(C)CCC[C@@](C)(C(=O)O)[C@H]1[C@@H]3C(=O)O	inactive	
COc1cc(/C=C/C(=O)O)ccc1O[C@@H]1O[C@H](CO)[C@@H](O)[C@H](O)[C@H]1O[C@@H]1OC[C@](O)(CO)[C@H]1O	inactive	
O=C(/C=C/c1ccc(O)c(O)c1)OC[C@H]1O[C@@H](OC2CCCCC2O)[C@H](O)[C@@H](O)[C@@H]1O (stereo not given in full)	inactive	
CC(=O)OC1CC(C(C)(C)O)OC2CCC3(C)OC4=C(C(=O)C=C5C(C)C(OC(C)=O)C6(C)C(C)OC546)C(O)C3C12C (stereo not given)	inactive	
CCC(COC)n1nnc2c(Nc3ccc(OC)cc3C)nc(C)cc21 (stereo not given)	inactive	
COc1ccc(C2(O)c3c(ccc4c3OC(C)(CCC=C(C)C)C=C4)NC(=O)C2OC)cc1 (stereo not given)	inactive	
COc1cc2c(cc1OC)N1C(=O)C[C@]34C=CCN5CC[C@@H]2[C@@H](CC3)[C@]514	inactive	
CC12CCC3C(C)(C)C(O)CCC3(C)C1Cc1c(oc(C(=O)O)cc1=O)O2 (stereo not given)	inactive	
COc1ccc(NC(=O)C2C[C@H](C)CC[C@H]2C(C)C)cc1 (stereo not given in full)	inactive	
COc1ccc(CNC(=O)c2cc(-c3cncc(C)c3)ncc2-c2nccs2)nc1OC	inactive	

Compound	Potency	outcome
C#Cc1cnc2[nH]c(=O)n(C(CC)CC)c2n1	inactive	
C=C(COC(=O)CC(C)C)C1Cc2cc(C(C)=O)ccc2O1 (stereo not given)	inactive	
NC(=O)c1ccc(F)c2c1C[C@@H](N(C1CCC1)C1CCC1)CO2	inactive	
CC1(C)CC[C@]2(C(=O)O[C@@H]3O[C@H](CO)[C@@H](O)[C@H](O)[C@H]3O)CC[C@]3(C)C(=CCC4[C@@]5(C)C[C@@H](O)[C@H](O)C(C)(C)C5[C@H](O)C[C@]43C)[C@@H]2[C@@H]1O (stereo not given in full)	inactive	
O=C(/C=C/c1ccc(O)cc1)OCC1OC(O)C(OC2OC(CO)C(O)C(O)C2O)C(O)C1O (stereo not given)	inactive	
CC(NCc1ccc(OCc2cccc(F)c2)cc1)C(N)=O (stereo not given)	inactive	
CC12CC(c3ccoc3)OC(=O)C1CCC1(C)C2CCC(O)C1(C)O (stereo not given)	inactive	
CCC/C=C1\OC(=O)C2=C1CCC(O)C2O (stereo not given)	inactive	
CCC(C)C(=O)OC[C@H]1O[C@H](O[C@H]2O[C@H](CO)[C@@H](O)[C@H](O)[C@H]2O)[C@H](O)[C@@H](O)[C@@H]1O (stereo not given in full)	inactive	
C=CC(C)(CC/C=C(\C)C(=O)OC)OC1OC(COC(=O)CC(C)(O)CC(=O)O)C(OC2OC(CO)C(O)C(O)C2O)C(O)C1O (stereo not given)	inactive	
Cc1oc(S(=O)(=O)N2CCCCC2)cc1NC(=O)Nc1ccccc1	inactive	
C=C1C2(CCC(=O)OC2(C)C)CC(OC(=O)/C(C)=C/C)C2(C)C13OC14C(=O)OC(C)(C(=O)C12C(=O)OC4C)C3OC(C)=O (stereo not given)	inactive	
CC(=O)N[C@@H](Cc1c[nH]c2ccccc12)C(=O)N[C@@H](CCC(=O)O)C(=O)N[C@@H](Cc1cnc[nH]1)C(=O)N[C@@H](CC(=O)O)C(=O)Nc1ccc2c(C(F)(F)F)cc(=O)oc2c1 (HELM PEPTIDE1{[ac].W.E.H.D.[O=c1cc(C(F)(F)F)c2ccc(N[*:1])cc2o1]}$$$$V2.0)	inactive	
CSCC1OC(n2cnc3c(N)ncnc32)C(O)C1O (stereo not given)	inactive	
C[C@@H]1O[C@@H](O[C@@H]2[C@@H](O)[C@H](O[C@H]3[C@H](O[C@H]4CC[C@@]5(C)C(CC[C@]6(C)C5CC=C5[C@@H]7CC(C)(C)CC[C@]7(C(=O)O[C@@H]7O[C@H](CO)[C@@H](O)[C@H](O)[C@H]7O[C@@H]7O[C@@H](C)[C@H](O[C@@H]8O[C@@H](C)[C@H](O)[C@@H](O)[C@H]8O)[C@@H](O)[C@H]7O)CC[C@]56C)[C@@]4(C)CO)O[C@H](C(=O)O)[C@@H](O)[C@@H]3O)O[C@H](CO)[C@H]2O)[C@H](O)[C@H](O)[C@H]1O (stereo not given in full)		inactive [at 9.27 µM]
CC(C)(CO)c1cc2cc(NC(=O)C3(c4ccc5c(c4)OC(F)(F)O5)CC3)c(F)cc2n1CC(O)CO (stereo not given)	inactive	
CC(C)c1cc2c(c(O)c1O[C@@H]1O[C@H](CO)[C@@H](O)[C@H](O)[C@H]1O)CC1(O)CCC(O)C(C)(C)C1CC2 (stereo not given in full)	inactive	
COC(=O)c1cc(OC)cc(OC)c1C(=O)c1c(OC)cc2c(c1O)C1CCC(O)C(C)(O2)O1 (stereo not given)	inactive	
COC(=O)C1=COC(OC2OC(CO)C(O)C(O)C2O)C2C(COC(=O)/C=C/c3ccc(O)cc3)C(O)C(O)C12 (stereo not given)	inactive	
CC1CCC2(C)CCC3(C)C(=CCC4C5(C)CCC(O)C(C)(C(=O)O)C5CCC43C)C2C1C (stereo not given)	inactive	
